About 83,000 compounds went through this panel and 20% of them were active in at least one assay; those are over-represented in the sample as a whole.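 For each line, cells grew in 96-well plates with the test compound present at a single concentration for 48 hours.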 Calls of active or inactive are those of the source. The calls were made as follows: active = growth percent below 10; inactive = the rest.
Legend:
Test in all cases: NCI-60 one-dose screen, 48 h (100 = growth as untreated, 0 = no growth, -100 = all killed)
[1] = test system: SK-MEL-2 melanoma; settings: 10 µM
[2] = test system: EKVX NSCLC; settings: 10 µM
[3] = test system: SN12C renal; settings: 10 µM
[4] = test system: UO-31 renal; settings: 10 µM
[5] = test system: TK-10 renal; settings: 10 µM unless noted
[6] = test system: ACHN renal; settings: 10 µM
[7] = test system: CAKI-1 renal; settings: 10 µM
[8] = test system: A498 renal; settings: 10 µM
[9] = test system: CCRF-CEM leukemia; settings: 10 µM
[10] = test system: MOLT-4 leukemia; settings: 10 µM

Measured: growth

O=C(O)CCCCNC(=O)c1ccccc1
inactive: [1] 113% | [2] 103% | [3] 115% | [4] 100% | [5] 101% | [6] 115% | [7] 107% | [8] 91.4% | [9] 110% | [10] 106%

COc1cc(OC)c2ccc(=O)oc2c1
inactive: [1] 104% | [2] 95.2% | [3] 97% | [4] 94.9% | [5] 101% | [6] 104% | [7] 113% | [8] 101% | [9] 106% | [10] 115%

O=C1C=C(O)C(=O)C=C1O
inactive: [1] 107% | [2] 102% | [3] 107% | [4] 79.2% | [5] 102% | [6] 97.2% | [7] 97.4% | [8] 92.4% | [10] 91.3%

CC(=O)N(C)c1ccc([N+](=O)[O-])cc1
inactive: [1] 92% | [2] 122% | [3] 96.9% | [4] 104% | [5] 95.8% | [6] 99.4% | [7] 107% | [8] 116% | [9] 119% | [10] 75.9%

CC1(C)OC(=O)C(c2ccsc2)C(=O)O1
inactive: [1] 112% | [2] 105% | [3] 107% | [4] 84.4% | [5] 91.8% | [6] 107% | [7] 100% | [9] 106% | [10] 105%

C/C=C/CC(C)C(O)C1C(=O)NC(CC)C(=O)N(C)CC(=O)N(C)C(CC(C)C)C(=O)NC(C(C)C)C(=O)N(C)C(CC(C)C)C(=O)NC(C)C(=O)NC(C)C(=O)N(C)C(CC(C)C)C(=O)N(C)C(CC(C)C)C(=O)N(C)C(C(C)C)C(=O)N1C (configuration not stated)
inactive: [2] 26.7% | [3] 27.4% | [4] 24.1% | [5] 31.3% | [6] 16.8% | [7] 31%
active: [1] -36.5% | [8] -5.73% | [10] -4.07%

Oc1ccc2c(c1)OCC1(O)Cc3cc(O)c(O)cc3C21 (configuration not stated)
inactive: [1] 65.7% | [2] 107% | [3] 100% | [4] 58.9% | [5] 106% | [6] 104% | [7] 85.5% | [9] 71.5% | [10] 316%

Cc1cc(N)ccc1-c1ccc(N)cc1C
inactive: [1] 86.3% | [2] 106% | [3] 98.5% | [4] 77.1% | [5] 111% | [6] 99.1% | [7] 94.8% | [8] 97.1% | [9] 105% | [10] 103%

Nc1nc(N)c2cc(S(=O)(=O)c3cccc(C(F)(F)F)c3)ccc2n1
inactive: [1] 89.8% | [2] 44% | [3] 33.7% | [4] 56% | [5] 72.6% | [6] 38.4% | [7] 65.1% | [8] 78.4% | [9] 45.8% | [10] 37.3%

COS(=O)(=O)c1ccc(Br)cc1
inactive: [1] 95% | [2] 106% | [3] 93.9% | [4] 86.2% | [5] 97.5% | [6] 103% | [7] 115% | [8] 113% | [9] 127% | [10] 129%

CC(=O)Nc1ccc(NC(C)=O)c2c1C(=O)c1ccccc1C2=O
inactive: [1] 103% | [2] 73.5% | [3] 86.9% | [4] 59.5% | [5] 92.6% | [6] 78.8% | [7] 68.6% | [8] 91.1% | [10] 105%

O=[N+]([O-])c1cccc(N=Nc2ccc(O)cc2O)c1
inactive: [1] 79.8% | [2] 69.9% | [3] 79.6% | [4] 57.3% | [5] 65.7% | [6] 78.7% | [7] 39.1% | [8] 66.9% | [10] 50.2%

CCOc1ccc(I)cc1
inactive: [1] 130% | [2] 105% | [3] 97.1% | [4] 89% | [5] 112% | [6] 110% | [7] 113% | [8] 101% | [9] 121% | [10] 115%

C/C(O)=C(\C=N\C(N)=S)C(=O)Nc1ccccc1
inactive: [1] 107% | [2] 106% | [3] 94.1% | [4] 91.5% | [5] 124% | [6] 103% | [7] 97.8% | [8] 98.6% | [10] 103%

Cc1ccc(/C(C#N)=C/c2ccc3c(c2)OCO3)cc1
inactive: [1] 43.3% | [2] 87.3% | [3] 90.6% | [4] 64.3% | [5] 80.8% | [6] 95.3% | [7] 53.6% | [9] 65.8% | [10] 63.6%

Nc1ccc(N=Nc2ccc(O)cc2)c(N)n1
inactive: [1] 97.1% | [2] 67.6% | [3] 72.8% | [4] 34.7% | [5] 93.7% | [6] 26.3% | [7] 39.1% | [9] 37.4% | [10] 46.1%

O=[N+]([O-])c1cccc(C(F)(F)F)c1
inactive: [1] 116% | [2] 104% | [3] 95.1% | [4] 96.3% | [5] 108% | [6] 102% | [7] 94.3% | [8] 98.4% | [9] 96.2% | [10] 102%

COc1cc(/C=C(\C#N)C(=O)c2ccccc2)ccc1OCc1ccccc1
active: [9] -32.5%
inactive: [1] 127% | [2] 107% | [3] 102% | [4] 79.7% | [5] 109% | [6] 102% | [7] 96.5% | [8] 87.9% | [10] 106%

NC(=O)NC(=O)c1ccc(Cl)cc1
inactive: [1] 92.2% | [2] 101% | [3] 104% | [4] 77% | [5] 100% | [6] 105% | [7] 94.1% | [8] 102% | [10] 102%

O=C1c2ccccc2C(=O)c2c1ccc(C(=O)O)c2[N+](=O)[O-]
inactive: [1] 119% | [2] 109% | [3] 101% | [4] 85.1% | [5] 109% | [6] 98.8% | [7] 98.8% | [8] 84% | [10] 93.5%

CN(C)c1ccc2oc(=O)c3ccccc3c2c1
inactive: [1] 106% | [2] 50.4% | [3] 89.2% | [4] 81% | [5] 107% | [6] 103% | [7] 98.4% | [9] 110% | [10] 131%

CC1=NN(c2ccccc2)C(=O)/C1=C\N1CC(=O)NC1=S
inactive: [1] 108% | [2] 105% | [3] 101% | [4] 92% | [5] 122% | [6] 98.8% | [7] 98% | [8] 92.9% | [10] 102%

NNc1ccccc1C(=O)O
inactive: [1] 102% | [2] 116% | [3] 116% | [4] 87.9% | [5] 110% | [6] 98.9% | [7] 110% | [8] 98.1% | [10] 107%

O=c1[nH]cc(Cl)cc1O
inactive: [1] 89% | [2] 82.2% | [3] 95% | [4] 62.4% | [5] 89.4% | [6] 62.2% | [7] 85.9% | [9] 49% | [10] 92.1%

COc1ccc(C2(O)CCCCC2)cc1
inactive: [1] 107% | [2] 105% | [3] 101% | [4] 97% | [5] 113% | [6] 115% | [7] 100% | [8] 86.9% | [9] 96.1% | [10] 97.5%

O=[N+]([O-])c1ccccc1N=Nc1ccc(O)cc1O
inactive: [1] 134% | [2] 116% | [3] 107% | [4] 66.3% | [5] 140% | [6] 109% | [7] 95.1% | [8] 139% | [10] 101%

O=C(N/N=C\c1cc(Br)cc(Br)c1O)N/N=C/c1cc(Br)cc(Br)c1O
active: [1] -23.8% | [9] 3.69%
inactive: [2] 69.3% | [3] 59% | [4] 31% | [5] 65.5% | [6] 52.2% | [7] 41.4% | [8] 70.4% | [10] 36.4%

O=C(/C=C\c1ccc(O)cc1)c1ccccc1
inactive: [1] 114% | [2] 91.3% | [3] 89% | [4] 67.8% | [5] 95.2% | [6] 97.2% | [7] 85.1% | [8] 114% | [10] 96.1%

CC1(C)/C(=C\CO)C2CCC1C2 (configuration not stated)
inactive: [1] 105% | [2] 113% | [3] 99.4% | [4] 78.5% | [5] 89.7% | [6] 112% | [7] 102% | [9] 92.3% | [10] 107%

O=[N+]([O-])c1ccc(CO)cc1
inactive: [1] 118% | [2] 101% | [3] 106% | [4] 93.5% | [5] 99.8% | [6] 111% | [7] 102% | [8] 110% | [9] 105% | [10] 100%

Reference: PubChem BioAssay (NCI)
